The full list was thinned out, with hits kept by preference.
VCAM1 TNFa pot = potentiators of TNFa-induced VCAM1 expression, primary screen, imaging, HUVEC, TNFa stimulus, immunofluorescence. HUVEC TNFa-stimulated VCAM-1 immunofluorescence, high-content imaging; scaled per plate to unstimulated/TNFa-only wells. hit rate 0.19% among 93,000. activation, % at 2 µM;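 active = activation above the screen mean plus 3 SD, with well images confirming the hit on visual review, cut at about 28% in these data, passing the limit was not always enough; inconclusive = activation above that limit but images do not confirm it; inactive = activation not above that limit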;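 note: signal is the number of cytoplasmic VCAM-1 stained grains per positive cell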
VCAM1 pot confirm = potentiators of TNFa-induced VCAM1 expression, confirmation, imaging, HUVEC, triplicate retest; shares compounds with VCAM1 TNFa pot; HUVEC TNFa-stimulated VCAM-1 immunofluorescence imaging; activation, % at 2 µM; 230 tested, under 10 active; AID 1034, 2008;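 active = activation above 30% in triplicate retests at 2 µM, then confirmed by visual review of the well images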;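 note: scaled per plate between unstimulated and TNFa-stimulated DMSO control wells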
Active calls of the source: *; ? = inconclusive.

SMILES	VCAM1 TNFa pot	others
CN(C)CCNC(=O)Cc1c(C(=O)O)n(C)c2ccccc12	-5
CCOc1ccc(-c2nc(C#N)c(NCC(C)C)o2)cc1	2
C=CCc1ccccc1OCC(O)CN1CCN(c2ccccc2F)CC1 (stereo unspecified)	7
CCc1nnc(NC(=O)c2ccc(OC)cc2OC)s1	64*	VCAM1 pot confirm=-1
O=C(NCc1ccco1)c1ccccc1F	1
O=C(O)C1C2C=CC3(O2)C1C(=O)N1c2ccccc2C2OCCC2C13 (stereo unspecified)	5
CCOC(=O)c1nc(C)[nH]c1C(=O)OCC	3
COc1cc(C2C3C(=O)N(Cc4ccccc4)C(=O)C3ON2c2ccccc2)cc(OC)c1O (stereo unspecified)	-1
CC(=O)Nc1ccc2c(c1)CCCN2C(=O)c1ccccc1	-3
CC(=O)Nc1ccc(S(=O)(=O)n2cnc(C)c2)cc1	-91
C=CCNC(=O)CN1CCC(n2c(C)nc3cc(C(F)(F)F)ccc32)CC1	58*	VCAM1 pot confirm=-18
CCc1c(C)sc(NC(=O)CC#N)c1C#N	-17
CC(NC(=O)c1ccccc1Cl)C1COc2ccccc2O1 (stereo unspecified)	-1
CCN(CC)C(=O)CSc1nc(N)c(C#N)c(-c2cccs2)c1C#N	-13
CCCCNCCCOc1cc(Cl)ccc1Cl	3
O=C(NC1CC1)c1ccc(S(=O)(=O)NCC2CCCCC2)cc1	-52
CC(C(=O)NC1=NCCS1)(C(F)(F)F)C(F)(F)F	10
COCCC(=O)N(Cc1ccc2c(c1)OCO2)C(C(=O)NC1CCCCC1)c1ccncc1 (stereo unspecified)	-6
CCOC(=O)c1ccc(NC(=O)C2CCN(S(=O)(=O)c3ccccc3)CC2)cc1	-2
COCCSc1ccccc1C(=O)NCC1CCCO1 (stereo unspecified)	?	VCAM1 pot confirm=-17
COc1ccccc1C(=O)Nc1cccc(SC)c1	51*	VCAM1 pot confirm=-4
O=C(CSc1nc2ccccc2[nH]1)c1ccc2c(c1)OCO2	3
O=C(CSc1ccc2nnc(-c3ccccc3)n2n1)N1CCN(c2ccccc2)CC1	-8
N/C(=N\OC(=O)c1ccc(Br)cc1)c1ccccc1	58*	VCAM1 pot confirm=-15
O=C(N/N=C/c1ccccc1Cl)c1cccc(F)c1	56*	VCAM1 pot confirm=-12
SMILES	VCAM1 TNFa pot	others
COC(=O)c1ccc(CSc2nc(N3CCOCC3)c3c(c2C#N)CC(C)(C)OC3)o1	-1
O=C(CSc1nccn1-c1ccccc1)Nc1ccc2c(c1)OCO2	18
O=C(O)C1CCC(N2C(=O)C3CCCCC3C2=O)CC1 (stereo unspecified)	-78
CC(C)(C)C(=O)N1CCN(c2c(Cl)cccc2[N+](=O)[O-])CC1	3
O=C1Nc2c(c(=O)[nH]c(=O)n2-c2ccccc2F)C(C(F)(F)F)(C(F)(F)F)N1	28
O=C(COC(=O)CCS(=O)(=O)c1ccc(Cl)cc1)NC1CCCCC1	54*	VCAM1 pot confirm=-14
CCN(C(=O)c1cc2cccc(OC)c2oc1=O)C1CCCCC1	8
CCCN1C(=O)SC(CC(=O)Nc2ccc(C)cc2)C1=O (stereo unspecified)	32
O=C(O)c1cccc(S(=O)(=O)N2Cc3ccccc3C2)c1	-1
Cc1ccc(N(CC(=O)NCc2ccc3c(c2)OCO3)S(C)(=O)=O)cc1	8
CCn1c(CNC(=O)c2ccc(OC)cc2)nnc1SC	0
Cc1nc2ccccc2n1CCCOc1ccccc1	-62
CCC(=O)NC(c1ccc([N+](=O)[O-])cc1)c1c(O)ccc2ccccc12 (stereo unspecified)	-5
Cc1ccc2nc(SCC(=O)Nc3cc(C(F)(F)F)ccc3N3CCOCC3)[nH]c2c1	-91
Cc1ccc2c(c1)c(CC(=O)Nc1ccc(C)c(F)c1)c(C(=O)O)n2C	6
CN(C)c1nc(N(C)C)nc(N(C#N)CCOc2ccccc2)n1	-97
CC(=O)Nc1ccc(S(=O)(=O)NC(CC(=O)NC2CCCCC2C)C(C)C)cc1 (stereo unspecified)	31*	VCAM1 pot confirm=-14
COc1ccc(OC)c(C2C3=C(COC3=O)Nc3cc4c(cc32)OCO4)c1 (stereo unspecified)	-96
Cc1ccc(Oc2ccc(C(=O)NC3CCSC3=O)cn2)cc1 (stereo unspecified)	20
O=C(CSc1nc2ccccc2[nH]1)Nc1cc(C(F)(F)F)ccc1N1CCOCC1	-3
CC(C)NC(=O)c1ccccc1S(=O)(=O)c1ccccc1C#N	-4
Cc1nc2ccccc2n1CC(O)COCC1CC=CCC1 (stereo unspecified)	?	VCAM1 pot confirm=-13
O=C(Cc1ccccc1)N/N=C/C=C/c1cccc([N+](=O)[O-])c1	-2
CC12CCC(C(=O)Nc3cccnc3)(CC1=O)C2(C)C (stereo unspecified)	-21
COc1ccccc1CN(Cc1ccco1)S(=O)(=O)c1ccc(-n2cnnn2)c(OC)c1	43*	VCAM1 pot confirm=-19
COc1ccc(OC)c(C2CC(=O)c3c([nH]c(C(=O)OC(C)C)c3C)C2)c1 (stereo unspecified)	-41
O=S(=O)(NC1CCCCC1)c1cccc(-c2nnc(-c3ccccc3)o2)c1	-8

Screening data as filed in PubChem.
